Data on eight molecules can be found in PubChem BioAssay (Tox21).

Records with an inconclusive call do not appear. Unmarked numbers belong to inactive results. Activity calls are given as the source filed them. Unless noted, the call rests on the fitted dose curve; in most records, active means well fitted curve in the direction sought with a large enough effect in the repeat runs; inconclusive means weak or mixed curves; inactive means no such curve, though single readings can be large; an effect the other way counts as inactive or inconclusive.

Assay [1] is described as follows: qHTS assay to identify small molecule agonists of the NFkB signaling pathway - cell viability counter screen (AID 1159515; calls by dose curve; further: series mostly up to about 61 µM; on the % scale 0 is the no-effect control and ±100 the full control effect; nearly all actives have a fitted effect of over 55% in size). The method, boiled down: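 Luminescence from CellTiter-Glo (30 min, room temperature) gives viability, measured in the same wells as the beta-lactamase reporter read. Cells were NFkB-bla ME-180, 2,000 per well, treated 5 hr with compounds.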

Assay [2] is described as follows: qHTS assay to identify small molecule agonists of the endoplasmic reticulum stress response signaling pathway (AID 1159516; active means well fitted activation curve with a large enough effect in the signal ratio in the repeat runs, not every such curve was filed as active; the % refers to the signal ratio; further: on the % scale 0 is the no-effect control and ±100 the full control effect). The method, boiled down:
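Read-out is beta-lactamase cleavage of a FRET substrate (405 nm excitation; 460 and 530 nm emissions) in ESRE-bla HeLa cells after a 5 hr compound exposure at 37 C. Substrate incubation ran 2 hr at room temperature.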
In general terms: Quantitative high-throughput screening tests each substance at several concentrations.

The nature of assay [3]: qHTS assay to identify small molecule agonists of the endoplasmic reticulum stress response signaling pathway - cell viability counter screen (AID 1159517; calls by dose curve;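 further: HeLa cells carrying an ER stress response element beta-lactamase reporter; series mostly up to about 61 µM; on the % scale 0 is the no-effect control and ±100 the full control effect; nearly all actives have a fitted effect of over 50% in size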). The method, boiled down: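 Counter-screen wells were identical to the reporter wells. Cells were plated at 1,500 per well and dosed for 5 hr, then read for luminescence 30 min after CellTiter-Glo addition.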
The nature of assay [4]: qHTS assay to identify small molecule antagonists of the retinoid-related orphan receptor gamma (ROR-gamma) signaling pathway - cell viability counter screen (AID 1159520). Further: on the % scale 0 is the no-effect control and ±100 the full control effect; nearly all actives have a fitted effect of over 50% in size. The method, boiled down: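 Tet-on ROR gamma CHO cells were given compounds for 2 hr, then doxycycline hyclate at 1 uM final, and incubated 16 hr at 37 C. Viability was measured as ATP content by CellTiter-Glo luminescence.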

Assay [5] addresses Nuclear receptor ROR-gamma (Homo sapiens) (UniProt P51449). Put plainly: qHTS assay to identify small molecule antagonists of the retinoid-related orphan receptor gamma (ROR-gamma) signaling pathway (AID 1159521;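 further: CHO cells with doxycycline inducible ROR-gamma driving an RORE luciferase reporter; top concentration of the series differs between compounds; on the % scale 0 is the no-effect control and ±100 the full control effect; nearly all actives have a fitted effect of over 50% in size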). Summed up: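 Readout: ONE-Glo luciferase luminescence, 30 min at room temperature. System: Tet-on RORγ CHO, RORE-LUC. Sequence: compound 2 h, doxycycline 1 uM final, 16 h at 37 C.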

Assay [6] is described as follows: qHTS assay to identify small molecule agonists of the AP-1 signaling pathway - cell viability counter screen (AID 1159525; calls by dose curve; further: nearly all actives have a fitted effect of over 55% in size). Summed up:
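AP-1-bla ME-180 cells in Opti-MEM with 0.5% dialyzed FBS, compound exposure 5 h at 37 C in 15-point titration. Viability read in the same wells as ATP content by CellTiter-Glo luminescence, normalised to tetra-n-octylammonium bromide and DMSO controls.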

A short description of assay [7]: qHTS assay to identify small molecule agonists of the AP-1 signaling pathway (AID 1159526; calls by dose curve; further: on the % scale 0 is the no-effect control and ±100 the full control effect).
A short description of assay [8]: qHTS assay to identify small molecule agonists of the RXR signaling pathway - cell viability counter screen (AID 1159529). Further: series mostly up to about 77 µM; on the % scale 0 is the no-effect control and ±100 the full control effect; nearly all actives have a fitted effect of over 50% in size. Summed up: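 Tox21 10K compounds were tested for cytotoxicity against GeneBLAzer RXR-alpha HEK 293T cells grown in 2% charcoal-stripped FBS. Exposure lasted 16 hr at 37 C, 5% CO2; viability read by CellTiter-Glo luminescence.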
Assay [9] is described as follows: qHTS assay to identify small molecule antagonists of the retinoid acid receptor (RAR) signaling pathway - cell viability counter screen (AID 1159551). Further: on the % scale 0 is the no-effect control and ±100 the full control effect; nearly all actives have a fitted effect of over 35% in size. Summed up:
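Luminescent ATP quantitation (CellTiter-Glo) gave cell viability in C3RL4 cells exposed to test chemicals for 6 h at 37 C alongside 1 uM final retinol.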

Assay [10] is described as follows: qHTS assay to identify small molecule antagonists of the retinoic acid receptor (RAR) signaling pathway (AID 1159552). The method, boiled down:
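Overnight-plated C3RL4 reporter cells get compound, then retinol to 1 uM final; plates sit 6 hr at 37 C, 5% CO2. A luciferase reagent is added and light output recorded after 30 min at room temperature.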

Assay [11] is described as follows: qHTS assay to identify small molecule agonists of the retinoic acid receptor (RAR) signaling pathway (AID 1159553). Further: on the % scale 0 is the no-effect control and ±100 the full control effect. The method, boiled down:
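Luminescence from a RARE-driven luciferase reporter in C3RL4 cells served as the read-out, measured after 30 min with detection reagent at room temperature. Compounds in DMSO were applied for 6 hr at 37 C following overnight seeding.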

A short description of assay [12]: qHTS assay to identify small molecule antagonists of the estrogen related receptor (ERR) signaling pathway from Tox21 library - cell viability counter screen (AID 1224834). Further: on the % scale 0 is the no-effect control and ±100 the full control effect; nearly all actives have a fitted effect of over 30% in size. Summed up:
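Fluorescence from CellTiter-Fluor gives the viability read-out, taken 30 min after reagent addition. Before that, ERR cells seeded 6 h earlier were incubated with compounds for 17.5 h at 37 C.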

For assay [13], the target named is Luciferin 4-monooxygenase (Photinus pyralis) (UniProt P08659). Briefly: qHTS assay to identify small molecule inhibitors of firefly luciferase (AID 1224835). Further: nearly all actives have a fitted effect of over 25% in size. Further: potency means the concentration at half of the fitted maximal effect. On activity change, negative = inhibition: series mostly up to about 120 µM; on the % scale 0 is the no-effect control and ±100 the full control effect. Summed up: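 Biochemical qHTS: compounds run as interplate titrations against purified firefly enzyme, with D-luciferin and ATP each at its KM concentration. Light output recorded by CCD imaging.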
Sequence of Luciferin 4-monooxygenase (Photinus pyralis) (P08659 whole entry, looked up): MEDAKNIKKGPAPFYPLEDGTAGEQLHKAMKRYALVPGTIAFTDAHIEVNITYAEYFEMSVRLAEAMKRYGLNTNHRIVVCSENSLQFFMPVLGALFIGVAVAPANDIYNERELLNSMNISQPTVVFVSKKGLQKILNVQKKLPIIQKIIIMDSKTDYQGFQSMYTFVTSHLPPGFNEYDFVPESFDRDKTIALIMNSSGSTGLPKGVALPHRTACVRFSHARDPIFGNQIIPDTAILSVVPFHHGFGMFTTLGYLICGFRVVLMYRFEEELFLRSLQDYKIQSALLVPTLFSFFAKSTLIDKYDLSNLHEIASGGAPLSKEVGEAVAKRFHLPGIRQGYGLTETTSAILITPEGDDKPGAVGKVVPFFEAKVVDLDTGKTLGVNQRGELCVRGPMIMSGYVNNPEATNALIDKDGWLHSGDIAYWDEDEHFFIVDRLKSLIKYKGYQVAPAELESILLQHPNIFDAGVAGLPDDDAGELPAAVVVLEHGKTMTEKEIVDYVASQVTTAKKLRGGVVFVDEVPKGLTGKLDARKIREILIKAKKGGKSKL
The nature of assay [14]: qHTS assay to identify small molecule agonists of the constitutive androstane receptor (CAR) signaling pathway - cell viability counter screen (AID 1224836). Further: series mostly up to about 92 µM; on the % scale 0 is the no-effect control and ±100 the full control effect; nearly all actives have a fitted effect of over 45% in size. Summed up:
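Fluorescence from CellTiter-Fluor indicates live cells after 23 h exposure. The human hepatoma line expresses hCAR and a CYP2B6-2.2kb reporter. Incubation medium contains 0.75 uM PK11195 (final).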

Assay [15] in a line: qHTS assay to identify small molecule antagonists of the constitutive androstane receptor (CAR) signaling pathway - cell viability counter screen (AID 1224837). Further: series mostly up to about 92 µM; on the % scale 0 is the no-effect control and ±100 the full control effect; nearly all actives have a fitted effect of over 45% in size. Summed up:
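HepG2-CYP2B6-hCAR cells, 2500/well, 4 hr pre-incubation; compound titration, 15 conc.; CITCO 50 nM final; 23 hr, 37 C/5% CO2; CellTiter-Fluor, fluorescence intensity.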

The target in assay [16] is Nuclear receptor subfamily 1 group I member 3 (Homo sapiens) (UniProt Q14994). Put plainly: qHTS assay to identify small molecule antagonists of the constitutive androstane receptor (CAR) signaling pathway (AID 1224838).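 Further: HepG2 cells stably expressing hCAR with CYP2B6 luciferase reporter stimulated by CITCO; on the % scale 0 is the no-effect control and ±100 the full control effect; nearly all actives have a fitted effect of over 40% in size.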 The method, boiled down: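 HepG2-CYP2B6-hCAR cells; 4 h pre-incubation; cpd (15 conc) + CITCO 50 nM final; 24 h, 37 C/5% CO2; ONE-Glo, luminescence.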
Sequence of Nuclear receptor subfamily 1 group I member 3 (Homo sapiens) (Q14994 whole entry, looked up): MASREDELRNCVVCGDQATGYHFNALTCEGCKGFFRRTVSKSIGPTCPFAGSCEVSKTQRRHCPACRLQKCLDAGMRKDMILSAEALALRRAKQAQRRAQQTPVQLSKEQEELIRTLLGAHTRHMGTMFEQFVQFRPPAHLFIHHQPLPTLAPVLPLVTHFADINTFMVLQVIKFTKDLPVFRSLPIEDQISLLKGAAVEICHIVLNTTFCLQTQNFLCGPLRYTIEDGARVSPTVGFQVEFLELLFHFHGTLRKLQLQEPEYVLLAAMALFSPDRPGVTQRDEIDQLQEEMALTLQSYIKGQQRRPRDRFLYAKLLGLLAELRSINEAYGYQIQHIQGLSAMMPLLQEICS

The target is the same in assay [17]. Put plainly: qHTS assay to identify small molecule agonists of the constitutive androstane receptor (CAR) signaling pathway (AID 1224839).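 Further: HepG2 cells stably carrying human CAR and a CYP2B6 luciferase reporter; series mostly up to about 92 µM; on the % scale 0 is the no-effect control and ±100 the full control effect; nearly all actives have a fitted effect of over 15% in size.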 Summed up: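 Stable hCAR/CYP2B6-2.2kb HepG2 line in DMEM with 10% FBS; compounds (15 concentrations) and 0.75 uM PK11195 final, 24 h at 37 C/5% CO2, then ONE-Glo luminescence after 30 min.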
Assay [18] is described as follows: qHTS assay to identify small molecule antagonists of the estrogen related receptor signaling pathway with the pleiotropic PPARgamma coactivator (PGC) from Tox21 10K library - cell viability counter screen (AID 1224840; active means well fitted cell-killing curve with a large enough effect in the repeat runs, not every such curve was filed as active; further: on the % scale 0 is the no-effect control and ±100 the full control effect; nearly all actives have a fitted effect of over 40% in size). The method, boiled down:
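PGC/ERR cells, 2,000/well; 6 h pre-incubation 37 C/5% CO2; cpd in DMSO via pin tool; 17.5 h 37 C; CellTiter-Fluor, 30 min; fluorescence.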

A short description of assay [19]: qHTS assay to identify small molecule antagonists of the vitamin D receptor (VDR) signaling pathway - cell viability counter screen (AID 743225). The method, boiled down:
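Cytotoxicity toward the VDR-bla HEK 293T line was scored by ATP-based CellTiter-Glo luminescence, read in the wells already used for the beta-lactamase readout after 16 h compound treatment under 3 nM 1-alpha,25-dihydroxyvitamin D3 stimulation.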

In assay [20] the target is Retinoic acid receptor RXR-alpha (Homo sapiens) (UniProt P19793). Briefly: qHTS assay to identify small molecule agonists of the RXR signaling pathway (AID 1159527; calls by dose curve; further: on the % scale 0 is the no-effect control and ±100 the full control effect; nearly all actives have a fitted effect of over 35% in size). Summed up:
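Reporter activation is measured as beta-lactamase activity via FRET substrate cleavage (emission 460/530 nm) in HEK 293T cells expressing an RXR-alpha-driven bla construct, following 16 hr compound exposure at 37 C.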

Sequence of Retinoic acid receptor RXR-alpha (Homo sapiens) (P19793 whole entry, looked up): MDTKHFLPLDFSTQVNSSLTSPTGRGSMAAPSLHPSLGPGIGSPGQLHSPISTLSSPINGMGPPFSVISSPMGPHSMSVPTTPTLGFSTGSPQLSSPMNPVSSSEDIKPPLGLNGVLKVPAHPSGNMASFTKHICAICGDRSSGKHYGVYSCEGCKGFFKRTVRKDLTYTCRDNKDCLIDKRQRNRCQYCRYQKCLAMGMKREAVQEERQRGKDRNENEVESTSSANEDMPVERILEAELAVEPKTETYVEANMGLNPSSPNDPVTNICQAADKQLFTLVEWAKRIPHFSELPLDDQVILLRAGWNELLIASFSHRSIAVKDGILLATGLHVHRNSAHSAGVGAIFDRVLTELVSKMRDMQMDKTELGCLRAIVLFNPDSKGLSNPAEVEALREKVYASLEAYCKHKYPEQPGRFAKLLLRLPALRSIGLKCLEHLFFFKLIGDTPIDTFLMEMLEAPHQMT

In the case of `CC(C)C(C)C`, the molecule was classed as inactive in [1], in assay [3], in [4], in assay [5], in assay [6] and in assay [9]. Further, the result in assay [10], in [12], in [14], in assay [15], in [16] and in assay [18] was inactive. Further, the Potency result in [2], in [7], in [8], in assay [11], in assay [13] and in [17] was “inactive” throughout.
As to `CSC(=O)c1cccc2nnsc12`, the molecule was classed as inactive in [19], in assay [1], in assay [3], in assay [4], in assay [5] and in [6]. For the same molecule, the molecule was classed as inactive in assay [9], in [10], in assay [12], in [14], in assay [15] and in assay [16]. The molecule was classed as inactive in [18]. The Potency entry in assay [2], in assay [7], in assay [8], in assay [11], in assay [13] and in assay [17] was “inactive” in each case.
As to `CN(C)c1cc(NC(=O)CNC(C)(C)C)c(O)c2c1C[C@H]1C[C@H]3[C@H](N(C)C)C(=O)C(C(N)=O)=C(O)[C@@]3(O)C(=O)C1=C2O`, the outcome in assay [19], in assay [1], in assay [3], in assay [4], in assay [5] and in assay [6] was inactive. Further, the result in [9], in assay [10], in assay [12], in assay [14], in [15] and in assay [16] was inactive. In assay [18], the call was inactive. For the same molecule, the Potency entry in [2], in assay [7], in assay [8], in assay [11] and in [13] was “inactive” in each case.
For the molecule `Cc1ccc(OC(=O)CC(C)C)cc1`, the result in [1], in [3], in assay [4], in assay [5], in assay [6] and in assay [9] was inactive. The call in [10], in [12], in assay [14], in assay [15], in assay [16] and in [18] was inactive. In addition, the Potency entry in [2], in assay [7], in assay [8] and in assay [11] was “inactive” in each case. Moreover, in [13], the Potency was 35.6 µM (active).
For the molecule `CCc1ncc(C)[nH]1`, the outcome in assay [1], in assay [3], in assay [4], in assay [5], in assay [6] and in [9] was inactive. Besides, the outcome in assay [10], in assay [12], in assay [14], in assay [15], in assay [16] and in assay [18] was inactive. For the same molecule, the Potency result in [7], in assay [20], in [8], in assay [11], in [13] and in [17] was “inactive” in each case.
As for `CCOC(=O)[C@H](CCc1ccccc1)N[C@H]1CS[C@H](c2cccs2)CN(CC(=O)O)C1=O`, the outcome in assay [1], in assay [3], in assay [4], in assay [5], in [6] and in assay [9] was inactive. The molecule was called inactive in assay [12], in [14], in [15] and in assay [18]. In addition, the Potency entry in assay [2], in [7], in assay [8], in assay [11] and in assay [13] was “inactive” in each case.
Turning to `COc1ccc(Cl)cc1C`, the molecule was classed as inactive in [19], in assay [1], in assay [3], in assay [4], in assay [5] and in assay [6]. For the same molecule, the molecule was called inactive in [9], in assay [10], in assay [12], in [14], in assay [15] and in assay [18]. The Potency result in assay [2], in assay [7], in [8], in [11] and in [13] was “inactive” throughout.
`CCCCCCCCCCCCCCCCN(C)C`: the viability change, negative = cytotoxic in [19] is -0.156% [at 6.95 µM]; in assay [6], 0.637% [at 6.97 µM]; in [14], 4.94% [at 8.39 µM]; in assay [18], 6.95% [at 8.39 µM]. Also, the activity, negative = cytotoxic in assay [1] was -0.303% [at 6.95 µM]. Moreover, the activation is 0.0292% [at 6.95 µM] in assay [2], -6.44% [at 6.97 µM] in [7] and -0.996% [at 8.36 µM] in assay [11]. Moreover, the activity change, negative = cytotoxicity was -14.5% [at 6.95 µM] in [3], 1.35% [at 6.97 µM] in [8], 0.211% [at 8.39 µM] in assay [9] and 4.91% [at 8.39 µM] in assay [15]. For the same molecule, the activity, negative = cytotoxicity in assay [4] is 7.06% [at 8.39 µM]. The activity change, negative = inhibition was 0.397% [at 8.39 µM] in [5] and 3.25% [at 10.5 µM] in assay [13]. In assay [10], the activity, negative = inhibition is 3.34% [at 8.39 µM].
